Assay results taken from PubChem BioAssay (Tox21).
Records with an inconclusive call do not appear. Entries that show only a call come without a potency. A number with no mark means an inactive call. The source made the active and inactive calls. No rule for the calls is given here.

Test: qHTS assay to identify small molecule antagonists of the estrogen related receptor signaling pathway with the pleiotropic PPARgamma coactivator (PGC) from Tox21 10K library (AID 1224841); also: actives are mostly falling curves and most rising ones were filed inactive; nearly all actives have a fitted effect of over 50% in size
Conditions: PGC/ERR reporter cell line, ONE-Glo luciferase, 18 h; series mostly up to 92.4 µM
Excerpt: U.S. Tox21 Program National Center for Advancing Translational Sciences [NCATS] NIH Chemical Genomics Center [NCGC] U.S. Environmental Protection Agency [EPA] National Institutes of Environmental Health Sciences [NIEHS] National Toxicology Program [NTP] U.S. Food and Drug Administration [FDA] Tox21 Assay Overview: Estrogen related receptors (ERRs), the first orphan nuclear receptors discovered, play an important role in the control of cellular energy metabolism. ERRs are required for high-energy production in response to the environmental challenges. The pleiotropic PPARgamma coactivator (PGC) is a major partner of ERR and a key regulator in energy homeostasis. Together they have been implicated in the etiology of metabolic disorders such as Type 2 diabetes and metabolic syndrome. ERR-alpha was also identified as an adverse marker for breast cancer progression; ERR-alpha-positive tumors have a poor prognosis. To screen and to identify environmental compounds that perturb the ERR and PGC/ERR signaling pathways could provide valuable information for potential therapeutic or preventive measures in the treatment of metabolic disease. For identifying PGC/ERR antagonists, PGC/ERR cell line (provided by NTP) has been used to screen Tox21 10K library.
Tox21 Assay Protocol Summary: The PGC/ERR cells were dispensed at 2,000 cells/5 ul/well in 1536-well white plates using a Multidrop dispenser. After the assay plates were incubated at a 37 C/5% CO2 incubator for 6 hours, 23 nL of compounds dissolved in DMSO, positive and negative controls or DMSO only was transferred to the assay plate by a pin tool. The plates were incubated at 37 C for 18 hours. 4 ul/well of One-Glo reagent was added into the assay plates using a Flying Reagent Dispenser. After 30-minute incubation at room temperature, the luminescence intensity in the plates was measured using a ViewLux plate reader.
Potency is read from the fitted curve at half-maximal effect.

SMILES | Potency | activity, negative = inhibition
COC(=O)/C=C/C(C)=C\C=C\C(C)=C\C=C\C=C(C)\C=C\C=C(C)\C=C\C(=O)O | inactive | –
O=C1c2ccccc2C(=O)C1c1ccc2cc(S(=O)(=O)O)cc(S(=O)(=O)O)c2n1 | inactive | –
Cc1ccccc1CCO | inactive | –
CC(C)C[C@H](NC(=O)[C@H](Cc1ccccc1)NC(=O)c1cnccn1)B(O)O | 0.0188 µM (active) | –
CCOc1ccc(NC(C)=O)cc1N | inactive | –
CCC[Si](OC)(OC)OC | inactive | –
O=C(O)c1cccnc1Nc1cccc(C(F)(F)F)c1 | inactive | –
CC(CC(C#N)(c1ccccc1)C(C)C)N(C)C (stereo not given) | inactive | –
Nc1cccc2c(=O)[nH][nH]c(=O)c12 | 61.4 µM (active) | –
C=CC(=O)OCCCCCCCCCC | inactive | –
CCn1nc(Cc2ccccc2)cc1C1CCN(C[C@H]2C[C@H](N(C)[C@@H](C(=O)O)C(C)C)C[C@@H]2c2cccc(F)c2)CC1 | inactive | –
CCC(=O)O[C@@H]1C[C@H]2CC[C@]1(C)C2(C)C | inactive | –
CCOc1cc(OCC)c(C(C)=O)cc1OCC | inactive | –
CC(O)CN (stereo not given) | inactive | –
CC(=O)Oc1cccc2c1C(=O)c1c(OC(C)=O)cc(C(=O)O)cc1C2=O | 21.1 µM (active) | –
Cc1cc(SC2=C(O)C[C@@](CCc3ccc(N)cc3)(C(C)C)OC2=O)c(C(C)(C)C)cc1CO | inactive | –
CC(C)Oc1ccccc1O | inactive | –
O=C(c1ccco1)N1CCNCC1 | inactive | –
O=Cc1ccc([N+](=O)[O-])cc1 | inactive | –
COc1ccc(C(=O)c2ccc(C)cc2)c(O)c1 | inactive | –

SMILES | Potency | activity, negative = inhibition
CCCCCC1CCC(=O)O1 (stereo not given) | inactive | –
CC/C=C\CCO | inactive | –
O=C(OCCCCCOC(=O)c1ccccc1)c1ccccc1 | inactive | –
O=C(Nc1ccccc1)c1cc([N+](=O)[O-])ccc1Cl | 15.4 µM (active) | –
CC/C=C/CCO | inactive | –
CC(COc1ccccc1)NC(C)C(O)c1ccc(O)cc1 (stereo not given) | inactive | –
CCC(=O)O[C@]1(C(=O)COC)[C@@H](C)C[C@H]2[C@@H]3CCC4=CC(=O)C=C[C@]4(C)C3(F)[C@@H](O)C[C@@]21C (stereo not given in full) | inactive | –
CC(=O)Nc1ccn(C2COC(COC(=O)c3ccccc3)O2)c(=O)n1 (stereo not given) | inactive | –
Sc1nc(S)nc(S)n1 | inactive | –
CC[C@H](NC(C)C)[C@H](O)c1ccc(O)c2[nH]c(=O)ccc12 | inactive | –
COC=O | – | 9.85% [at 8.39 µM]
O=C(O)CNc1ccccc1 | inactive | –
CCCC(=O)OCc1ccccc1 | inactive | –
COc1ccc(/C(C)=C/C(=O)O)c(OC)c1 | inactive | –
CC1=CC(=C(c2ccc(N)cc2)c2ccc(N)cc2)C=CC1=N | 2.76 µM (active) | –
N#CCCCC(C#N)CCC#N (stereo not given) | inactive | –
CCCN(C1CCN(C(=O)C2CCNCC2)CC1)[C@@H]1CCc2ccc(OC)cc2C1 | inactive | –
CC(=O)c1cccnc1 | inactive | –
CCCCCCOC(=O)c1ccccc1 | inactive | –
CCCCCCCCCCCCSCCOCCO | inactive | –
